Assay results from PubChem BioAssay AID1619 (SRMLSC, 2009).
Hit rate of the full screen: of about 220,000 compounds, about 830 (0.38%) were called active.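 Rule for the calls: active = compound inhibiting the enzyme by more than half at any dose during confirmatory dose-response retesting; inconclusive = strong single-dose inhibitors picked by rank but not retested; inactive = the rest.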 A selection follows. Entries with a potency or affinity are not part of this list. Residues, ends and D or L forms follow the SMILES beside them. *: point of attachment. Boc = CC(C)(C)OC(=O)*

Each compound was assayed against Leucine aminopeptidase (Plasmodium falciparum (isolate 3D7)) (UniProt Q8IL11) (assay: P. falciparum M17LAP inhibitors, primary screen, biochemical, fluorogenic H-Leu-NHMec substrate, 1536-well (AID 1619;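 note: plate controls were full reaction with DMSO carrier for no effect and no enzyme background for full effect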)). Conditions: recombinant M17LAP, H-Leu-NHMec fluorogenic kinetic assay; at 30 µM; active compounds read high.
Leucine aminopeptidase (Plasmodium falciparum (isolate 3D7)), sequence (Q8IL11 whole entry, looked up): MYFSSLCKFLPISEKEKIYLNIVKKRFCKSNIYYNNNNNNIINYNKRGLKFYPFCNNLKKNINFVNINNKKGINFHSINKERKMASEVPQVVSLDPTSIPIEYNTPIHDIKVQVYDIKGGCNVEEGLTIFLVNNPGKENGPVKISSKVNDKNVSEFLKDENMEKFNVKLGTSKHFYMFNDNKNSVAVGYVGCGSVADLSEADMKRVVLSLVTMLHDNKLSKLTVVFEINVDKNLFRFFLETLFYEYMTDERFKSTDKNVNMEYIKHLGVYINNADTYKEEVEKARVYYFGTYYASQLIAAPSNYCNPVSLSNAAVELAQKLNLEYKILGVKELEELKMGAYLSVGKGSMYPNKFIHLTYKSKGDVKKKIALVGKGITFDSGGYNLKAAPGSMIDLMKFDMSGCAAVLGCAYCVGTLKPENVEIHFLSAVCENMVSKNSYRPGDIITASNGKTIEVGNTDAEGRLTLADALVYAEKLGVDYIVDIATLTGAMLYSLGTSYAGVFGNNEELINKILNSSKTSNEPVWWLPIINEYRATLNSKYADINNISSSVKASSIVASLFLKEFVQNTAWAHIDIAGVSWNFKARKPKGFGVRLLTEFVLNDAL

inhibition, inactive:
NC(=O)c1ccc(NC(=O)c2ccccc2S(=O)(=O)c2ccccc2[N+](=O)[O-])cc1 9.64%, COC(=O)N/N=C(\CCC(=O)O)c1cccs1 6.69%, O=C(O)CC/C(=N\NC(=O)c1ccccc1)c1cccs1 18.4%, Brc1ccc(/C=N/Nc2ncnc3c2cnn3Cc2ccccc2)cc1 -4.47%, COc1ccccc1NC(=O)CSc1ncn(-c2ccccc2)n1 5.61%, COc1ccccc1NC(=O)CSc1nc(N)cc(N)n1 10.8%, Nc1nc(SCC(=O)Nc2ccc([N+](=O)[O-])cc2Br)n[nH]1 10.2%, CC(C)c1nc(SCC(=O)Nc2ccc([N+](=O)[O-])cc2Br)n[nH]1 6%, Cc1nnc(SCC(=O)c2ccc(C(C)C)cc2)s1 -0.89%, NC(=O)SCC(=O)Nc1ccccc1C(=O)O 9.51%, CC(C)c1ccc(C(=O)CSc2n[nH]c(-c3ccncc3)n2)cc1 6.54%, O=C(CSc1ccccc1)Nc1ccccc1C(=O)O 18.8%, Cc1cc(C)cc(N2C(=O)CC(N(C(=O)c3ccco3)c3cc(C)cc(C)c3)C2=O)c1 (stereo not given) 3.47%, CC(C)c1ccc(Nc2ncccc2C(=O)O)cc1 13.8%, CC1CN(Cc2ccc(C#N)cc2Cl)CC(C)O1 (stereo not given) -2.17%, C/C(CCN1CCc2nc(-c3ccccc3)c(-c3ccccc3)cc2C1)=N\O[C@H](C)c1cn([C@H](CO)Cc2ccccc2)nn1 12.6%, Cc1oc(C)c(C(N)=O)c1C(N)=O -4.4%, Nc1nc(SCC(=O)Nc2ncc(C(F)(F)F)cc2Cl)n[nH]1 1.49%, Cc1cc(C)nc(SCC(=O)Nc2ccc(S(=O)(=O)N3CCCCC3)cc2)n1 -1.67%, COc1ccccc1N1CCN(C(=O)CSc2nc(N)cc(=O)[nH]2)CC1 -20.8%, O=C(CSc1ncccn1)Nc1ncc(C(F)(F)F)cc1Cl -4.61%, COc1ccccc1NC(=O)CSc1nccc(=O)[nH]1 28.1%, COc1ccc(NC(=O)CSc2nc(O)cc(=O)[nH]2)c(OC)c1 14.7%, O=C(CSc1ncccn1)Nc1ccc(S(=O)(=O)N2CCCCC2)cc1 -1.15%, COc1ccccc1N1CCN(C(=O)CSc2nc(C)cc(=O)[nH]2)CC1 12.1%, CC1=C(C(=O)OCc2ccccc2)C(c2ccoc2)C(C#N)=C(N)O1 (stereo not given) 5.93%, CC(NC(=O)C(=O)N/N=C\c1ccc([N+](=O)[O-])cc1)c1ccccc1 (stereo not given) 9.58%, CCOC(=O)/C(=C\c1cccnc1)C(=O)c1cc(C(C)=O)c(Nc2ccccc2)s1 -7.24%, Cc1ccc(NC(=O)COC(=O)Cc2csc(-c3ccc(Cl)cc3)n2)cc1C 5.09%, CCOC(=O)N1CCC(N(C(=O)Nc2cccc(OC)c2)C(C)CC)CC1 (stereo not given) 7.02%, CCN(CC)CCN1C(=O)C(=O)/C(=C(/O)c2ccncc2)C1c1ccccc1 (stereo not given) 45.4%, O=C(CSc1nc(-c2ccccc2)c(-c2ccccc2)o1)Nc1nnc(-c2ccccc2)s1 5.34%, CC1CCN(S(=O)(=O)c2ccc(NC(=O)Cc3ccccc3)cc2)CC1 2.2%, Nc1cc(=O)[nH]c(SCC(=O)Nc2nnc(-c3ccccc3)s2)n1 34.9%, CCC1CCCCN1S(=O)(=O)c1ccc(NC(=O)CSc2ncccc2C(=O)O)cc1 (stereo not given) -3.83%, CC(=O)N1c2ccccc2C(=O)C1N1CCCCC1 (stereo not given) 7.9%, CCn1c(SCC(=O)c2[nH]c(C)c(C(C)=O)c2C)nnc1-c1cccs1 12.2%, CC(C)CCNC(=O)C1CC(c2cccc([N+](=O)[O-])c2)=NO1 (stereo not given) 3.11%, O=C(CC12CC3CC(C1)CC(CC(=O)N1CCCC1)(C3)C2)N1CCCC1 1.98%, NC(=O)CC[C@H](NC(=O)c1ccc(F)cc1)C(=O)OCC(=O)Nc1ccc(N2CCOCC2)cc1 -1.82%, C=C(C)c1cccc(C(C)(C)NC(=O)NCc2ccncc2)c1 5.4%, Fc1ccccc1-c1[nH]ncc1-c1nnnn1-c1ccccc1 6.84%, COc1ccc(N2CCN(c3oc(-c4ccccc4OC)nc3C#N)CC2)cc1 0.71%, CCOC(=O)N1CCN(c2cc(C)c(C(C)=O)cc2F)CC1 14.4%, O=C(CN1C(=O)C2C3CC(C(Br)C3Br)C2C1=O)N1CCN(Cc2ccccc2)CC1 (stereo not given) -4.45%, O=C(CN1C(=O)C2C3c4ccccc4C(c4ccccc43)C2C1=O)N1CCOCC1 (stereo not given) 4.26%, CCCCOCCCNC(=O)CC(C)c1ccccc1 (stereo not given) 1.77%, CCOC(=O)N1CCN(C(=O)c2ccc3c(=O)n(Cc4ccc(Cl)cc4)c(=S)[nH]c3c2)CC1 -6.9%, CCCCn1c(=S)[nH]c2c(oc3ccc(Cl)cc32)c1=O 21.5%, O=C(COC(=O)/C=C/c1ccc(Cl)cc1Cl)NCCC1=CCCCC1 3.27%, Cc1ccccc1Nc1nnc(SCc2cc(=O)n3ccsc3n2)s1 28.1%, O=c1cc(CSc2nnc(Nc3ccccc3)s2)nc2sccn12 24.3%, C/C(=C\C(=O)O)C12CC3CC(CC(C3)C1)C2 11.6%, COc1ccc(NC(=O)/C=C/c2c(Cl)nc3ccccn23)cc1 -6.42%, CCc1ccccc1NC(=O)N[C@H](C(=O)O)C(C)CC (stereo not given in full) 23.6%, COC(=O)[C@H](C)NC(=O)Nc1ccc(Oc2ccccc2)cc1 -1.77%, CC(C)C[C@H](NC(=O)Nc1ccc(Oc2ccccc2)cc1)C(=O)O 38.9%, CCC(C)[C@H](NC(=O)Nc1ccc(S(N)(=O)=O)cc1)C(=O)O (stereo not given in full) 4.8%, CCc1c(C)sc2nc3c(C(=O)N4CCOCC4)cc(C(=O)c4ccccc4O)cn3c(=O)c12 5.44%, Cc1noc(C)c1C1(O)CCCCCCCCCCC1 0.02%, CSc1nc2ccccc2s1 13.1%, CCC1CSC(Nc2ccc(C(=O)/C=C/c3ccc(Br)cc3)cc2)=N1 (stereo not given) 15.6%, CSc1ncc(Cl)c(C(=O)Nc2nnc(SC/C=C/c3ccccc3)s2)n1 29.5%, CCSc1ncc(Cl)c(C(=O)Nc2ccccc2)n1 -6.07%, C=CCSc1nnc(NC(=O)c2ccc(Cl)nc2)s1 9.37%, CSc1ncc(Cl)c(C(=O)Nc2nnc(SC)s2)n1 13.3%, O=C(CCn1cnc2ccccc21)N/N=C/c1ccccc1O -4.46%, CCOC(=O)CSc1nc(C(C)(C)C)nc2ccccc12 -0.8%, Cc1cc(C)c2c(=O)n(CC(=O)Nc3cccc(F)c3)sc2n1 -3.07%, CC1(C(=O)Nc2nnc(C(C)(C)C)s2)Cc2ccccc2C(=O)O1 (stereo not given) 48.3%, CC1(C(=O)Nc2nnc(SCc3ccccc3)s2)Cc2ccccc2C(=O)O1 (stereo not given) 45.4%, Cc1ccc(-c2noc(CNCCCN(C)C)n2)cc1 2.07%, Cn1c(=O)c2c(SCC(=O)N3CCOCC3)nc(C3CCCCC3)nc2n(C)c1=O -15.2%, O=C(Cc1csc(NC(=O)c2ccccc2)n1)NO 28.3%, O=C(Cc1ccc(-c2ccccc2)cc1)NCc1ccccc1 -2.44%, CS(=O)(=O)N(CC(=O)N1CCOCC1)Cc1ccc(Cl)cc1 -4.28%, CN(C)CC(=O)c1ccc(-c2ccccc2)cc1 68.2%, CCC(=O)c1ccc(-c2ccccc2)cc1 -6.48%, CC(C)C(NC(=O)OC(C)(C)C)C(=O)N1CCCC1C(=O)NC(Cc1ccccc1)C(N)=O (stereo not drawn) (Boc-Val-Pro-Phe-NH2; configuration not given here) 17.4%, CC(C)(C)OC(=O)N1CCCC1C(=O)NC(Cc1ccccc1)C(=O)O (stereo not drawn) (Boc-Pro-Phe-OH; configuration not given here) 9.76%, Cc1nn(-c2ccc(F)cc2)c(Cl)c1/C=C/C(=O)OCC(=O)Nc1ccc(F)cc1F 0.75%, O=C(c1ccccc1)c1ncc(C(F)(F)F)cc1Cl -12.8%, CCCCn1c(SCC(=O)c2ccc(O)c(O)c2)nc2ccsc2c1=O 19.5%, O=C(O)CCCCCn1c(SCC(=O)N2CCCC2)nc2ccsc2c1=O 14.5%, CNc1nc(Oc2ccc(C(=O)OC)cc2)nc(SC)n1 -13.4%, Cn1cc(Cl)c(-c2n[nH]c(=S)n2-c2ccccc2)n1 8.04%, CCOC(=O)c1c(NC(=O)CSc2nc3ccccc3c(=O)n2-c2ccccc2)sc(C(C)=O)c1C -1.44%, O=C(c1cnn(C(=O)COc2ccccc2F)c1)c1cc(F)ccc1O 1.06%, Cc1ccc(O)c(C(=O)c2cnn(C(=O)Cc3csc(C)n3)c2)c1 -1.8%, O=C(Cn1cnc2ccccc2c1=O)c1ccc(Cl)cc1 1.39%, COc1ccc(N(C(=O)C(C)C)S(=O)(=O)c2ccc(Cl)cc2)cc1 -1.25%, CCOc1ccc(Nc2nc(Cc3nnc(SCC(N)=O)o3)cs2)cc1 27.7%, CCn1c(COc2ccc(C)cc2)nnc1SCC(=O)NCc1ccco1 6.34%, CCn1c(CNc2nc(-c3ccccc3)cs2)nnc1SCC(=O)NCc1ccco1 -5.1%, CCOc1ccc(Nc2nc(Cc3nnc(SCC(=O)c4ccc(C)cc4)o3)cs2)cc1 27.5%
